# Giardia FBPA inh = qHTS Assay for Inhibitors of Fructose-1,6-bisphosphate Aldolase from Giardia Lamblia; Potency, µM (series often up to 59.6 µM), without a hit: top-dose activity, negative = inhibition, hits mostly inhibitors; purified Giardia FBPA; A8B2U2; 290,000 tested, 0.71% active; note: potency is the fitted concentration of half-maximal effect; nearly all actives have a fitted effect of over 55% in size
# Target sequence (A8B2U2 whole entry, looked up): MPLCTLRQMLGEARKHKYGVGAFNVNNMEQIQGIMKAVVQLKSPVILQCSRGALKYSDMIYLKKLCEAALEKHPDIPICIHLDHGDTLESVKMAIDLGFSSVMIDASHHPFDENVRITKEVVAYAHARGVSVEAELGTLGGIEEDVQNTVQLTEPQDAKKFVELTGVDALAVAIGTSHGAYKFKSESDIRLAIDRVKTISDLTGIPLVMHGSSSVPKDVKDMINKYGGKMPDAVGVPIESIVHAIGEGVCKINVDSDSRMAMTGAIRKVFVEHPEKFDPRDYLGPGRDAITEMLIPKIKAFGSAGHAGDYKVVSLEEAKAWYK
#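 Giardia FBPA (40 nM reagent) was preincubated 10 min at RT with compound (up to 57.5 uM final), then substrate plus GAPDH/TPI/NAD/arsenate coupling system with diaphorase/resazurin was added; resorufin fluorescence (525/598 nm) was read after 20 min.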
# Sm TGR inh = qHTS Assay for the Inhibitors of Schistosoma Mansoni Peroxiredoxins; Potency, µM (doses to about 114 µM), for inactives: top-dose activity change, negative = inhibition, actives largely listed as inhibitors; purified TGR, DTNB reduction, TNB absorbance 405 nm; AID 485364, 2010; 360,000 tested, 3% active; Schistosoma mansoni thioredoxin glutathione reductase (TGR), Q962Y6; note: potency is the fitted concentration of half-maximal effect; nearly all actives have a fitted effect of over 60% in size
#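 Kinetic colorimetric format: TGR-catalysed, NADPH-driven DTNB reduction monitored via TNB absorbance. Enzyme dispensed at 20 nM; compound exposure 15 min at room temperature before reaction start.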
# TbPYK inhibitor = qHTS of Trypanosoma Brucei Inhibitors. pyruvate kinase (Trypanosoma brucei), Q57TT1. TbPYK enzyme, Kinase-Glo Plus ATP luminescence, 45 min. Potency, µM (top dose mostly 76.8 µM), for inactives: top-dose activity, negative = inhibition, hits mostly inhibitors. 410,000 tested, 0.12% active; note: potency is the fitted concentration of half-maximal effect; nearly all actives have a fitted effect of over 50% in size
#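 Glycolytic pyruvate kinase of T. brucei was incubated with substrate, test compound and 130 uM ADP for 45 minutes at room temperature. Luminescent Kinase-Glo Plus signal was measured after 10 minutes.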
# FMDV inh = High Throughput Screening for Foot and Mouth Disease Virus Antivirals; FMDV antiviral cell-based qHTS; Potency, µM (series often up to 57.9 µM), without a hit: at the highest dose activity change, negative = inhibition, most hits filed as inhibitors; 410,000 tested, 1.2% active; AID 1159524, 2015; calls by dose curve; tested in HEK293T cells; note: read-out not given here; potency is the fitted concentration of half-maximal effect; nearly all actives have a fitted effect of over 45% in size
# HCMV antiviral = qHTS Assay for inhibitors of the human cytomegalovirus (HCMV); HFF cells, HCMV-luciferase reporter, 72 h; active compounds read low; activity change, negative = inhibition, % at 57.5 µM; 410,000 tested, 4.5% active; AID 1259415, 2018; in the data active = activity change below about -60%; inconclusive = no clear call, values can overlap the other calls; inactive = above about -39%
#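 Screen run at 2 compound doses on HFFs infected with reporter HCMV, MOI 1 PFU/cell. Luciferase activity from cell lysates at 72 h post infection gave inhibition relative to buffer-only and Salinomycin wells.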
# RE007 growth inh = qHTS Assay for Inhibitors of the HIV-1 protein Vpr | AID 651644, 2012 | S. pombe RE007 Vpr strain, BacTiter-Glo ATP luminescence, 24 h | Potency, µM (doses to about 92.2 µM), for the others: at the top dose activity change, negative = less growth, most hits filed as inhibitors | 360,000 tested, 0.21% active; active = well fitted falling curve with a large enough effect; inconclusive = small, poorly fitted or top-dose-only effect; inactive = no such curve, though single readings can be large or run the other way; note: potency is the fitted concentration of half-maximal effect; nearly all actives have a fitted effect of over 50% in size
#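 Fission yeast RE007 carrying one integrated HIV-1 vpr copy, seeded at OD 0.01 in PMG+AL medium with 23 nL pinned compound. Grown 24 h at 30 degrees; viability read by BacTiter-Glo luminescence after 5 min.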
# * hit, by the source's call; ? = inconclusive; / = no result shown; [ ] = dose if it differs, or a comment. Compounds with a hit are over-represented: about 7.7% of the library has one in this group of screens. Unless noted, calls come from the whole dose curve; as a rule, active = well fitted curve in the direction sought with a large enough effect; inconclusive = small, poorly fitted or top-dose-only effect, or another doubt; inactive = no such curve, though single readings can be large; an effect the other way counts as inactive or inconclusive. % is set by controls: 0 for no effect and ±100 for the full control effect.
SMILES,Giardia FBPA inh,Sm TGR inh,TbPYK inhibitor,FMDV inh,HCMV antiviral,RE007 growth inh
CC(C)Oc1ccc(CNC(=O)c2ccc3nc(Cc4ccccc4)oc3c2)cc1,/,2%,-3%,-18%,7,/
CCN(CC)C(=O)c1sc2c(c1C)c(=O)n(Cc1ccccc1)c(=O)n2Cc1ccccc1C,/,0%,0%,?,0,/
Cc1ccc(S(=O)(=O)c2nc(-c3ccco3)oc2NCC2CCCO2)cc1 (stereo unspecified),-29%,8.9µM*,-19%,21%,-26,19%
N#CC1=C2SCN(Cc3ccco3)CN2C(=O)CC1c1ccc(Cl)cc1 (stereo unspecified),?,-3%,?,-20%,-2,-9%
O=C(CN1C=NS(=O)(=O)c2ccccc21)Nc1ccccc1F,/,7%,-1%,-6%,6,/
Cc1cc(-c2nn(-c3ccccc3F)cc2CN2CCCC(C(N)=O)C2)c(C)s1 (stereo unspecified),1%,-9%,-8%,-4%,-21,-5%
COc1ccc(NC(=S)Nc2ccc3nccnc3c2)cc1,?,32µM*,-8%,16%,-7,-2%
CC(C)CN=Cc1c(O)c([N+](=O)[O-])cc2oc3c(c12)CCCC3,?,-3%,-22%,32µM*,12,?
O=[N+]([O-])c1ccc(-c2ccc(/C=N/Nc3nc(NCc4ccccc4)nc(N4CCOCC4)n3)o2)cc1,-2%,2%[57.1 µM],0%,-13%,-88*,0%
CCOC(=O)/C(C#N)=C/C1=C(N2CCOCC2)CC(C)(C)OC1,1%,28µM*,0%,-5%,0,8%
O=C(NCc1ccco1)/C(=C/c1cccc(C(F)(F)F)c1)c1nc2ccccc2[nH]1,-13%,0%,-9%,0%,-100*,-9%
N#Cc1cccc(-c2ccc3c(c2)COCC(=O)N3CCN2CCOCC2)c1,/,/,/,/,-11,/
C/C(CC(=O)Nc1ccccn1)=N\NC(=O)c1ccccc1O,-3%,2%,2%,29%,-91*,-11%
CC(C)c1onc(C(=O)N2CCN(C(c3ccccc3)c3ccccc3)CC2)c1[N+](=O)[O-],16%,3%,5%,-19%,-98*,-1%
Cc1cc(-n2c(=O)[nH]c(=O)n(C)c2=O)ccc1Oc1ccc(S(=O)(=O)C(F)(F)F)cc1,/,/,-8%,/,/,/
NS(=O)(=O)c1ccc(CCNc2ccc(C(F)(F)F)cn2)cc1,-4%,-4%,-4%,-9%,-77*,3%
CN(c1ncnc(N)c1[N+](=O)[O-])C1CCS(=O)(=O)C1 (stereo unspecified),0%,1%,-6%,-10%,-74*,8%
COCCn1c(SCC(=O)c2ccc(C)cc2C)nc2cc(C(=O)NC3CCCC3)ccc2c1=O,/,2%,7%,-13%,13,/
Cc1ccc(N2CCn3c2nc2c3c(=O)n(CCCc3ccccc3)c(=O)n2C)cc1C,/,11%,-2%,-10%,-22,/
Cc1nc2c(-c3ccc(F)cc3)cnn2c(N)c1-c1ccccc1,14%,0%,2%,16µM*,-72*,-29%
CCc1ccccc1NC(=O)Nc1nnc(N2CCCC2)s1,/,-8%,2%,5%,-3,/
COc1ccccc1NC(=O)Cn1c(C)cc(=O)c2cccc(OC)c21,4%,-4%,0%,7.1µM*,-10,0%
CCC(=O)Nc1c(C)ccc2nsnc12,6%,9%[11.4 µM],-5%,-10%,92,-4%
OC(c1ccc(F)c(F)c1)c1ncc(-c2ccc(F)cc2)[nH]1 (stereo unspecified),/,/,0%,43%,8,-14%
COc1ccc(CCNc2nc(-c3ccncc3)cs2)cc1OC,-9%,2%,-2%,?,-26,-8%
